Measured values: PubChem BioAssay
Active and inactive are the calls of the source. Unless noted, no rule for the calls is given here.

Columns and labels:
[1] = test system: Wnt5a (protein binding on small-molecule microarray); experiment: Wnt5a binders on small-molecule microarray, primary screen, biophysical, 635/667 nm fluorescence (AID 1142); conditions: 635 nm fluorescence, higher = more signal;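 also: fluorescence read at 667 nm with signal to noise per printed feature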
[2] = cell viability in Huh7 cells, primary screen, cytotoxicity control for HCV replication inhibitor project, CellTiter-Glo luminescence, basal, 48 h (AID 1143); conditions: Huh7 HCV replicon, higher = more signal, called active from +8 up or from −8 down;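 also: Huh7 hepatoma cells carrying a hepatitis C replication reporter with no stimulus; test concentration not given here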
[3] = P. aeruginosa biofilm formation inhibitors, primary screen, PAO1 strain, BacTiter-Glo luminescence, LB-PBS (AID 1144); conditions: 12 h, higher = more signal
[4] = CREB reporter modulators without forskolin, primary screen, cell-based, PC12, CRE-LacZ reporter, unstimulated (AID 1145); conditions: no forskolin, luminescence, 4.5 h, higher = more signal, called active from +8 up or from −8 down
[5] = CREB reporter modulators under forskolin, primary screen, cell-based, PC12, CRE-LacZ reporter, forskolin-stimulated (AID 1146); conditions: luminescence, 4.5 h, higher = more signal, called active from +8 up or from −8 down;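 also: PC12 cells with 6xCRE LacZ reporter stimulated by forskolin 10 µM; beta-galactosidase reporter signal reflecting CREB driven transcription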
[6] = target: Streptavidin (Streptomyces avidinii) (UniProt P22629); experiment: streptavidin binders on small-molecule microarray, primary screen, artefact control for SMM compound annotation, biophysical, 635/667 nm fluorescence (AID 1147); conditions: streptavidin binding, higher = more signal;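 also: signal reflects streptavidin binding to arrayed compounds as a control protein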
[7] = small-molecule binders of probe aInhba, primary screen, biochemical, small-molecule microarray, 635/667 nm fluorescence (AID 1148); conditions: higher = more signal;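 also: score merges 667nm spot fluorescence with signal-to-noise for antibody binding to printed compounds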
Torsin-1A (Homo sapiens) [8] = target: Torsin-1A (Homo sapiens) (UniProt O14656); experiment: torsin A binders from cell lysate, primary screen, small-molecule microarray, wild-type, 635/667 nm (AID 1149); conditions: COS7 hTOR1A-WT lysate, 635 nm fluorescence, higher = more signal
Torsin-1A (Homo sapiens) [9] = target: Torsin-1A (Homo sapiens) (UniProt O14656); experiment: small-molecule binders of mutant TOR1A in lysate, primary screen, cell lysate, small-molecule microarray, COS7 lysate, 635/667 nm fluorescence (AID 1150); conditions: COS7 hTOR1A mutant lysate, 635 nm fluorescence, higher = more signal;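 also: score pools 667 nm emission and signal to noise measuring lysate protein binding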
[10] = test system: Sonic hedgehog protein (Shh); experiment: small-molecule binders of Shh protein, primary screen, biochemical, small-molecule microarray, 635/667 nm fluorescence (AID 1151); conditions: small-molecule microarray binding, 635 nm fluorescence; higher = more signal;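 also: Shh protein binding to compounds spotted on small-molecule microarray slides; score combines spot fluorescence intensity with signal-to-noise across triplicate slides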

Sequence of Torsin-1A (Homo sapiens) (O14656 whole entry, looked up): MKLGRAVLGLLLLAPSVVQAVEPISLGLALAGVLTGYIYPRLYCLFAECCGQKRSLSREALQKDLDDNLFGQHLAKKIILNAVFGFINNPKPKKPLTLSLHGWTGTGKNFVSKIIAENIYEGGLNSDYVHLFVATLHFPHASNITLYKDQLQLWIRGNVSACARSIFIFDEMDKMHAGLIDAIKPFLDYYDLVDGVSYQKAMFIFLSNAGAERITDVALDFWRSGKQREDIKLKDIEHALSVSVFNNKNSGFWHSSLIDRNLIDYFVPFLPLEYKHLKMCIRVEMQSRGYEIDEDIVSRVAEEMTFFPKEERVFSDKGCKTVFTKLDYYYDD
Sequence of Streptavidin (Streptomyces avidinii) (P22629 whole entry, looked up): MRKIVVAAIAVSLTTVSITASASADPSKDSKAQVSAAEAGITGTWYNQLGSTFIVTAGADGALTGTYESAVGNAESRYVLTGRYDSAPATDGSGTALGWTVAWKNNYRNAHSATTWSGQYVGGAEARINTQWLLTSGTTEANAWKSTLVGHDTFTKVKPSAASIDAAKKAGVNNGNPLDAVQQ

Row | Compound | composite z-score [1] | z-score [2] | z-score [3] | z-score [4] | z-score [5] | composite z-score [6] | composite z-score [7] | composite z-score (Torsin-1A (Homo sapiens) [8]) | composite z-score (Torsin-1A (Homo sapiens) [9]) | composite z-score [10]
1 | COC(=O)CC=C[C@@H](C)[C@@H](C=NOC[C@@H](C)[C@H](OCc1ccccc1)C(C)C)OC | 0.0814 | -0.112 (inactive) | -0.0142 (inactive) | 0.848 (inactive) | 0.0112 (inactive) | -0.437 | -0.161 | 0.155 | -0.0103 | 0.359
2 | COc1ccc(COC(=O)NN=C2C[C@@H](O)[C@@H](O)[C@@H]3[C@@H]4C(=O)N([C@@H](C)c5ccccc5)C(=O)[C@@H]4CC[C@H]23)cc1 | 0.366 | -1.71 (inactive) | -0.183 (inactive) | 1.79 (inactive) | -0.183 (inactive) | 1.02 | 0.0667 | -0.982 | 0.106 | -0.983
3 | CC#CCOCCC=C1c2ccccc2[C@@H](OC)[C@@H]1C | 0.179 | 0.447 (inactive) | -0.445 (inactive) | 1.42 (inactive) | -0.146 (inactive) | -0.534 | -0.122 | 0.147 | 0.481 | 0.584
4 | CC(C)=NOC[C@@H](O)[C@H]1O[C@@H]2OC(C)(C)O[C@@H]2[C@H]1O | -0.297 | 0.605 (inactive) | 0.503 (inactive) | -0.473 (inactive) | -0.476 (inactive) | 1.23 | 0.333 | 1.34 | 0.0837 | 0.785
5 | COc1cccc([C@H]2Oc3ccc(OC)cc3C(=NO[C@@H](C)c3cc(-c4c(C)cc(C)cc4C)no3)[C@@H]2O)c1 | -0.556 | -0.686 (inactive) | 0.409 (inactive) | 1.42 (inactive) | 0.596 (inactive) | -0.756 | -0.23 | -1.26 | -0.489 | -2.3
6 | CC(C)[C@@H](OCc1ccccc1)[C@H](C)C=NO[C@H](C)c1cn([C@@H]2COC[C@H]2O)nn1 | 0.31 | -0.703 (inactive) | 1.28 (inactive) | 0.927 (inactive) | -0.379 (inactive) | 0.0286 | -0.0843 | 1.4 | 1.56 | 0.371
7 | COC(=O)[C@H](C)NC(=O)CCC1CC(OC(=O)NCc2cccc3ccccc23)CC2(CCCC(COC(=O)NCCc3ccccc3OC)O2)O1 (stereo not given in full) | 0.259 | -0.701 (inactive) | 0.326 (inactive) | 0.556 (inactive) | 0.684 (inactive) | 0.759 | -0.0361 | 0.475 | 0.406 | 0.963
8 | COC(=O)[C@@H]1CC[C@H](C)[C@@H](c2ccc(Br)cc2)N1C[C@@H](O)CN=[N+]=[N-] | 0.538 | -3.06 (inactive) | -1.91 (inactive) | 0.105 (inactive) | -0.571 (inactive) | 0.398 | -0.224 | 0.54 | -0.117 | 0.581
9 | O=C(NCCC[N+]1=CC=NC1c1ccccc1)N1CCCc2nc(-c3ccc(Br)cc3)ccc21 (stereo not given) | -0.215 | -2.49 (inactive) | 0.616 (inactive) | -0.888 (inactive) | -0.0384 (inactive) | 0.0054 | -0.118 | 0.291 | 0.405 | 0.322
10 | CCOC(=O)[C@H](Cc1ccccc1)NC(=O)CCC1CC(OC(=O)NCc2ccc3c(c2)OCO3)CC2(CCCC(COC(=O)NCCCN3CCCC3=O)O2)O1 (stereo not given in full) | 0.0512 | -1.98 (inactive) | 0.14 (inactive) | 1.01 (inactive) | -0.257 (inactive) | 0.669 | -0.0736 | 0.408 | 0.078 | 1.53
11 | COc1ccc(COC(=O)NN=C2C[C@@H](O)[C@@H](O)[C@@H]3[C@@H]4C(=O)N(C5CCCCC5)C(=O)[C@@H]4CC[C@@H]23)cc1 | 0.0311 | -0.252 (inactive) | 0.755 (inactive) | 2.32 (inactive) | 0.0868 (inactive) | 0.576 | -0.0774 | -0.367 | 0.223 | -0.791
12 | C=CC[C@@H]1C=CC(ON=C(C)C)[C@@H](CO)O1 (stereo not given in full) | -0.174 | 0.28 (inactive) | 0.0414 (inactive) | -1.13 (inactive) | -0.92 (inactive) | 0.543 | 0.0357 | 0.193 | -0.611 | -0.117
13 | COC(=O)[C@H](C)NC(=O)CCC1CC(OC(=O)NCc2ccc3c(c2)OCO3)CC2(CCCC(COC(=O)NCCc3ccc(Cl)cc3)O2)O1 (stereo not given in full) | -0.132 | 0.173 (inactive) | -0.0135 (inactive) | -0.526 (inactive) | 0.336 (inactive) | -0.334 | -0.159 | -0.157 | 0.193 | 0.579
14 | CCOC(=O)[C@H](CC(C)C)NC(=O)CCC1CC(OC(=O)NCCc2ccc(F)cc2)CC2(CCCC(COC(=O)NCCOC)O2)O1 (stereo not given in full) | 0.441 | -0.127 (inactive) | 0.045 (inactive) | 0.198 (inactive) | 0.0489 (inactive) | 0.581 | -0.215 | 0.441 | 0.259 | 1.53
15 | CON=C[C@@H](OC)[C@H](C)C=CCC(=O)OC | -0.115 | -0.569 (inactive) | 0.157 (inactive) | 0.257 (inactive) | 0.034 (inactive) | -0.0172 | -0.0762 | 0.752 | -0.0215 | 0.183
16 | C[C@@H]1CC[C@@H](C(=O)O)N[C@H]1c1cccc(N2CCOCC2)c1 | -0.0449 | -0.538 (inactive) | -1.08 (inactive) | -0.974 (inactive) | -1.29 (inactive) | 0.032 | -0.273 | 0.482 | 0.944 | 0.908
17 | CC(C)CON=C1C[C@@H](O)[C@@H](O)[C@@H]2[C@@H]3C(=O)N(Cc4ccc5c(c4)OCO5)C(=O)[C@@H]3CC[C@@H]12 | 0.199 | -0.415 (inactive) | -0.488 (inactive) | 0.241 (inactive) | 0.384 (inactive) | 0.289 | -0.0645 | -0.515 | 0.203 | 0.108
18 | COc1ccc(O[C@H]2C=C[C@@H](c3ccccc3)O[C@@H]2CON=C(C)CCN2CCCc3nc(C)c(C)cc32)cc1 | 0.0474 | -0.381 (inactive) | -0.291 (inactive) | 2.46 (inactive) | 0.544 (inactive) | 0.294 | -0.0079 | 0.476 | 0.46 | 0.661
19 | CCOC(=O)NN=C1C[C@@H](O)[C@@H](O)[C@@H]2[C@@H]3C(=O)N(CC)C(=O)[C@@H]3CC[C@H]12 | 0.0375 | 0.383 (inactive) | 0.345 (inactive) | -0.656 (inactive) | -0.628 (inactive) | 0.0571 | -0.252 | 0.399 | 0.441 | 0.0046
20 | CC(=O)OC[C@H]1O[C@@H](ON=C(C)CCC(=O)OC[C@H]2O[C@H](C#Cc3ccccc3)C=C[C@@H]2Oc2ccc(C)cc2)[C@H](OC(C)=O)[C@@H](OC(C)=O)[C@@H]1OC(C)=O | 0.428 | -1.1 (inactive) | -0.238 (inactive) | 2.19 (inactive) | 0.725 (inactive) | 0.29 | -0.082 | 0.513 | 0.461 | 1.19
21 | C[C@@H]1CC[C@H]2C(=O)OC(CN3C(=O)c4ccccc4C3=O)CN2[C@H]1c1ccc(Br)cc1 (stereo not given in full) | -0.0102 | 0.135 (inactive) | 0.447 (inactive) | 1.19 (inactive) | -0.841 (inactive) | 0.942 | -0.045 | -0.0288 | 0.396 | -0.365
22 | CC(C)=CCCC(C)=CCON=C1C[C@@H](O)[C@@H](O)[C@@H]2[C@@H]3C(=O)N(Cc4ccc5c(c4)OCO5)C(=O)[C@@H]3CC[C@H]12 | 0.352 | -1.61 (inactive) | 0.802 (inactive) | -0.295 (inactive) | 0.489 (inactive) | 0.133 | -0.0332 | 0.46 | 0.724 | 0.728
23 | CO[C@H]1COC(=O)CCC[C@H](C)[C@H](OC)COC(=O)CC=C[C@@H]1C | -0.225 | -1.15 (inactive) | -0.339 (inactive) | -1.29 (inactive) | -0.46 (inactive) | 0.116 | -0.154 | 1.78 | 1.64 | 1.79
24 | O=C1C=C[C@@H](O)[C@@H]2[C@@H]3C(=O)N(c4cccc(Oc5ccccc5)c4)C(=O)[C@@H]3CC[C@@H]12 | -0.136 | -3.63 (inactive) | -0.743 (inactive) | 1.43 (inactive) | -0.358 (inactive) | 0.061 | -0.128 | 0.96 | -0.118 | 0.64
25 | CCOC(=O)[C@H](CC(C)C)NC(=O)CCC1CC(OC(=O)NCc2ccc3c(c2)OCO3)CC2(CCCC(COC(=O)NCCOC)O2)O1 (stereo not given in full) | -0.0334 | -0.413 (inactive) | 0.211 (inactive) | 0.56 (inactive) | 0.59 (inactive) | 0.0301 | -0.0006 | -0.0402 | 0.354 | 1.46
26 | CO[C@@H]1COC(=O)[C@H](CCSC)NC(=O)CC=C[C@@H](C)COC(=O)[C@@H]2CCCN2C(=O)CC=C[C@H]1C | 0.186 | -0.501 (inactive) | 0.277 (inactive) | 0.0652 (inactive) | -1.38 (inactive) | -0.234 | -0.024 | 1.24 | 0.785 | 0.876
27 | COCOc1ccc(Br)cc1C(=O)C=Cc1ccc2c(c1)OCO2 | -0.18 | -3.9 (inactive) | -1.46 (inactive) | 15.5 (active) | 5.69 (inactive) | -0.0743 | -0.182 | 0.61 | 0.281 | 0.487
